From PMC8384837, “Expanding the binding specificity for RNA recognition by a PUF domain”
Where a chain is given by its changes, count along the chain named.

Legend:
Experiment in all cases: yeast three-hybrid, YBZ-1, SC-Leu-His + 0.5 mM 3-AT, 4 days
Conditions in all cases: tags: N-Gal4 AD-HA kept; label: inside an RPR1-promoter hybrid RNA with tandem MS2 sites; ssRNA
[1] = target: PUM1 PUF domain R1-RMS (Homo sapiens, UniProt Q14671 828-1176, S863R;R864M;Q867S)
Procedure, shortened: (§1)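 Pumilio-1 PUF domain libraries, randomized at the three base-contacting residues of each repeat, were co-expressed with matching RNA elements from a centromeric plasmid in strain YBZ-1, which carries a LexA–MS2 coat fusion and a HIS3 reporter. Transformants grew for four days on SC-Leu (input) or on SC-Leu-His + 0.5 mM 3-AT (selection), and the repeat regions were PCR-amplified and Illumina-sequenced. The interaction score is the log change in variant frequency from input to selection. That logarithm is base 2, with a pseudocount of 1 where a variant was absent.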

[2] = target: PUM1 PUF domain R1-LKR (Homo sapiens, UniProt Q14671 828-1176, S863L;R864K;Q867R)
Procedure, shortened: as §1

[3] = target: PUM1 PUF domain R1-GPK (Homo sapiens, UniProt Q14671 828-1176, S863G;R864P;Q867K)
Procedure, shortened: as §1

[4] = target: PUM1 PUF domain R1-KFV (Homo sapiens, UniProt Q14671 828-1176, S863K;R864F;Q867V)
Procedure, shortened: as §1

[5] = target: PUM1 PUF domain R7-KHQ (Homo sapiens, UniProt Q14671 828-1176, S1079K;N1080H;E1083Q)
Procedure, shortened: as §1

[6] = target: PUM1 PUF domain R4-TAQ (Homo sapiens, UniProt Q14671 828-1176, N971T;H972A)
Procedure, shortened: as §1

[7] = target: PUM1 PUF domain R4-GYP (Homo sapiens, UniProt Q14671 828-1176, N971G;H972Y;Q975P)
Procedure, shortened: as §1

[8] = target: T1, PUM1 PUF domain R6-FWS (Homo sapiens, UniProt Q14671 828-1176, N1043F;Y1044W;Q1047S)
T1 sequence: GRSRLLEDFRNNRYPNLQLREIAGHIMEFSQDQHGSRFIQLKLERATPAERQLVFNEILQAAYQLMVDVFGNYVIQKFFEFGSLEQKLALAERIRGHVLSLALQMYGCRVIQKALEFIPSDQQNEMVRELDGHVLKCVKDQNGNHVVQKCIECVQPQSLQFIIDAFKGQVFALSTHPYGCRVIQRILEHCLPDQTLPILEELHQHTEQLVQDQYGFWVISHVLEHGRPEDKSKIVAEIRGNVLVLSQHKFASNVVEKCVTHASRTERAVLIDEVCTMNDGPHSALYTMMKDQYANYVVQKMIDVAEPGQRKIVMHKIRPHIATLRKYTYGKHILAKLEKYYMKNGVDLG
Procedure, shortened: as §1

[9] = target: T2, PUM1 PUF domain R6-LYA (Homo sapiens, UniProt Q14671 828-1176, N1043L;Q1047A)
T2 sequence: T1 sequence with F216L, W217Y, S220A
Procedure, shortened: as §1

[10] = target: PUM1 PUF domain R8-NWH (Homo sapiens, UniProt Q14671 828-1176, Y1123W;Q1126H)
Procedure, shortened: as §1

[11] = target: PUM1 PUF domain R8-RCR (Homo sapiens, UniProt Q14671 828-1176, N1122R;Y1123C;Q1126R)
Procedure, shortened: as §1

[12] = target: PUM1 PUF domain R3-GPV (Homo sapiens, UniProt Q14671 828-1176, C935G;R936P;Q939V)
Procedure, shortened: as §1

[13] = target: PUM1 PUF domain R8-RYR (Homo sapiens, UniProt Q14671 828-1176, N1122R;Q1126R)
Procedure, shortened: as §1

[14] = target: PUM1 PUF domain R8-DYR (Homo sapiens, UniProt Q14671 828-1176, N1122D;Q1126R)
Procedure, shortened: as §1

[15] = target: PUM1 PUF domain R3-VRH (Homo sapiens, UniProt Q14671 828-1176, C935V;Q939H)
Procedure, shortened: as §1

[16] = target: PUM1 PUF domain R3-WYA (Homo sapiens, UniProt Q14671 828-1176, C935W;R936Y;Q939A)
Procedure, shortened: as §1

[17] = target: PUM1 PUF domain R3-LWI (Homo sapiens, UniProt Q14671 828-1176, C935L;R936W;Q939I)
Procedure, shortened: as §1

[18] = target: PUM1 PUF domain R3-SSD (Homo sapiens, UniProt Q14671 828-1176, C935S;R936S;Q939D)
Procedure, shortened: as §1

[19] = target: PUM1 PUF domain R8-HFL (Homo sapiens, UniProt Q14671 828-1176, N1122H;Y1123F;Q1126L)
Procedure, shortened: as §1

[20] = target: PUM1 PUF domain R8-KRH (Homo sapiens, UniProt Q14671 828-1176, N1122K;Y1123R;Q1126H)
Procedure, shortened: as §1

Sequence: GGCUAGAACUAGUGGAUCCCCCGGCGCCCGGCGGCUCGAGCCCGGGUAAGUGUAAAUUGUCUGCAUGCCGCCGGGCGCCAUGCCUGCAGGUCGACUCUAGAAAACAUG
- binding signal [1]: 2.07 log2 enrichment (interaction score)
- binding signal [2]: 2.22 log2 enrichment (interaction score)
- binding signal [3]: 2.87 log2 enrichment (interaction score)
- binding signal [4]: 3.92 log2 enrichment (interaction score)

Sequence: GGCUAGAACUAGUGGAUCCCCCGGCGCCCGGCGGCUCGAGCCCGGGUAAGUGUAAAUCGUCUGCAUGCCGCCGGGCGCCAUGCCUGCAGGUCGACUCUAGAAAACAUG
- binding signal [1]: 3.18 log2 enrichment (interaction score)
- binding signal [2]: 3.44 log2 enrichment (interaction score)
- binding signal [3]: 4.33 log2 enrichment (interaction score)

Sequence: GGCUAGAACUAGUGGAUCCCCCGGCGCCCGGCGGCUCGAGCCCGGGUAAGUCUAAAUAGUCUGCAUGCCGCCGGGCGCCAUGCCUGCAGGUCGACUCUAGAAAACAUG
- binding signal [5]: 4.15 log2 enrichment (interaction score)

Sequence: GGCUAGAACUAGUGGAUCCCCCGGCGCCCGGCGGCUCGAGCCCGGGUAAGUGUAAAUGGUCUGCAUGCCGCCGGGCGCCAUGCCUGCAGGUCGACUCUAGAAAACAUG
- binding signal [3]: 0.78 log2 enrichment (interaction score)

Sequence: GGCUAGAACUAGUGGAUCCCCCGGCGCCCGGCGGCUCGAGCCCGGGUAAGUGUAUAUAGUCUGCAUGCCGCCGGGCGCCAUGCCUGCAGGUCGACUCUAGAAAACAUG
- binding signal [6]: 3.78 log2 enrichment (interaction score)
- binding signal [7]: 7.06 log2 enrichment (interaction score)

Sequence: GGCUAGAACUAGUGGAUCCCCCGGCGCCCGGCGGCUCGAGCCCGGGUAAGUGAAAAUAGUCUGCAUGCCGCCGGGCGCCAUGCCUGCAGGUCGACUCUAGAAAACAUG
- binding signal [8]: 4.06 log2 enrichment (interaction score)
- binding signal [9]: 1.91 log2 enrichment (interaction score)

Sequence: GGCUAGAACUAGUGGAUCCCCCGGCGCCCGGCGGCUCGAGCCCGGGUAAGUGUAAAUAGUCUGCAUGCCGCCGGGCGCCAUGCCUGCAGGUCGACUCUAGAAAACAUG
- binding signal [10]: 2.75 log2 enrichment (interaction score)
- binding signal [6]: 0.74 log2 enrichment (interaction score)
- binding signal [11]: 1.34 log2 enrichment (interaction score)
- binding signal [12]: 2.08 log2 enrichment (interaction score)
- binding signal [13]: 6.26 log2 enrichment (interaction score)
- binding signal [9]: 2.58 log2 enrichment (interaction score)
- binding signal [14]: 0.87 log2 enrichment (interaction score)
- binding signal [7]: 5.1 log2 enrichment (interaction score)
- binding signal [15]: 4.55 log2 enrichment (interaction score)

Sequence: GGCUAGAACUAGUGGAUCCCCCGGCGCCCGGCGGCUCGAGCCCGGGUAAGUGUACAUAGUCUGCAUGCCGCCGGGCGCCAUGCCUGCAGGUCGACUCUAGAAAACAUG
- binding signal [7]: 5.39 log2 enrichment (interaction score)

Sequence: GGCUAGAACUAGUGGAUCCCCCGGCGCCCGGCGGCUCGAGCCCGGGUAAGUUUAAAUAGUCUGCAUGCCGCCGGGCGCCAUGCCUGCAGGUCGACUCUAGAAAACAUG
- binding signal [5]: 2.38 log2 enrichment (interaction score)

Sequence: GGCUAGAACUAGUGGAUCCCCCGGCGCCCGGCGGCUCGAGCCCGGGUAAGUGUAAUUAGUCUGCAUGCCGCCGGGCGCCAUGCCUGCAGGUCGACUCUAGAAAACAUG
- binding signal [16]: 3.22 log2 enrichment (interaction score)
- binding signal [12]: 2.28 log2 enrichment (interaction score)

Sequence: GGCUAGAACUAGUGGAUCCCCCGGCGCCCGGCGGCUCGAGCCCGGGUAAGUGUAAGUAGUCUGCAUGCCGCCGGGCGCCAUGCCUGCAGGUCGACUCUAGAAAACAUG
- binding signal [17]: 3.8 log2 enrichment (interaction score)
- binding signal [18]: 2.19 log2 enrichment (interaction score)

Sequence: GGCUAGAACUAGUGGAUCCCCCGGCGCCCGGCGGCUCGAGCCCGGGUAAGCGUAAAUAGUCUGCAUGCCGCCGGGCGCCAUGCCUGCAGGUCGACUCUAGAAAACAUG
- binding signal [11]: 3.19 log2 enrichment (interaction score)
- binding signal [13]: 7.21 log2 enrichment (interaction score)
- binding signal [19]: 2.79 log2 enrichment (interaction score)
- binding signal [14]: 3.04 log2 enrichment (interaction score)
- binding signal [20]: 2.93 log2 enrichment (interaction score)
